According to publication PMC7819943, “Rice protein-binding microarrays: a tool to detect cis-acting elements near promoter regions in rice”:
The full ranking holds about 35,000 sequences; the median of “fluorescence intensity (a.u.)” is about 10,000, and the highest 2% start at about 52,000. The sample as a whole holds a higher share of the highest values than the screen did.

target: T1, OsWOX13 (Oryza sativa, UniProt Q5QMM3 1-267); test: protein-binding microarray (RPBM); PBS, 2% BSA, 51.3 ng/ul salmon testes DNA, 50 uM zinc acetate, 200 nM TF, 25 C, 1 h; high values mean tight binding; settings: protein: recombinant; tags: N-terminal polyhistidine and DsRed monomer fusion (pET32a); label: CyDye5-dUTP incorporated in the synthesized complementary strand; 3' TTTTT single-stranded linker to array surface; dsDNA, one strand shown
T1 sequence: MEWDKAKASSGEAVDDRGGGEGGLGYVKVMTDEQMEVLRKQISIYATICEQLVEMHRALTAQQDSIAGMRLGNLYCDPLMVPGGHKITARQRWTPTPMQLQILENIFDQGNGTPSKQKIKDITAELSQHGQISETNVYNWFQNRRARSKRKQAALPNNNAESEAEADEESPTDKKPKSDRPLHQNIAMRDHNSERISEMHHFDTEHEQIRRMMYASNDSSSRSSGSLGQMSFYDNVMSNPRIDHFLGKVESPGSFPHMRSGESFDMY
How it was run: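 Ni–NTA purification followed expression in E. coli BL21-CodonPlus of transcription factors fused N-terminally to a polyhistidine tag and DsRed. At 200 nM in PBS with 2% BSA, salmon testes DNA and 50 µM zinc acetate, the protein was incubated for 1 h at 25 °C with a custom Agilent array that had been primer-extended with Cy5-dUTP and blocked with 2% BSA. After washing, the array was read on an Axon 4000B scanner. The binding signal is per-feature fluorescence intensity in arbitrary units.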

Q: For “GTCAAATTTATGGCATTGATAGAGTTTTAGTAGGGGTGTTCGGAGTCACCTAGTGCAG”, which binding signal is on record?
A: Its binding signal is 21000 fluorescence intensity (a.u.).

Q: Which binding signal does the source give for “AAATTAAATTGCCCGGATCAATGGCTACAAATACCCCATGCGGAGTCACCTAGTGCAG” here?
A: The binding signal was 15200 fluorescence intensity (a.u.).

Q: Which binding signal does the source give for “AAATTTTAAATTTTAGTAAAATTTGTTCGGTCTTTCTCTCCGGAGTCACCTAGTGCAG” here?
A: The binding signal was 5920 fluorescence intensity (a.u.).

Q: Which binding signal does the source give for “ATGATGATTGGTTGGTTACGGGCATGTTCAGATTGTAGCCCGGAGTCACCTAGTGCAG” here?
A: The binding signal was 54900 fluorescence intensity (a.u.).

Q: “AGAGGGTGGGGACATGGGGATTGATTTCACCTGTAGGATTCGGAGTCACCTAGTGCAG” was tested. Which binding signal did it give?
A: The binding signal was 3430 fluorescence intensity (a.u.).

Q: “CTAAGCTGTGATTTCTTTTCTTTATGTCACCACCTCCAAACGGAGTCACCTAGTGCAG” was tested. Which binding signal did it give?
A: Its binding signal is 3460 fluorescence intensity (a.u.).

Q: How did the binding signal turn out when “ACACTAAATTATTCTACCCACAAATTAAATAATTGAAATACGGAGTCACCTAGTGCAG” was run?
A: Its binding signal is 9290 fluorescence intensity (a.u.).

Q: “CATGATTGCTCATCTTTGTATTAAAAGAAATAATTTATGTCGGAGTCACCTAGTGCAG” was tested. Which binding signal did it give?
A: Its binding signal is 53500 fluorescence intensity (a.u.).

Q: How did the binding signal turn out when “GCGTAATTAGGCGGAGAGATTATAGGGAGAGAGATCGCGACGGAGTCACCTAGTGCAG” was run?
A: Its binding signal is 16700 fluorescence intensity (a.u.).

Q: With “CGGATTGATCGACGGCGAAGAATGAAGCTCACCAGAATTTCGGAGTCACCTAGTGCAG” as the sequence, how does the binding signal read?
A: The binding signal was 5290 fluorescence intensity (a.u.).

Q: Which binding signal does the source give for “AGTACTGTAGATAATAAAGTAAGTCACGAATAAAATAAATCGGAGTCACCTAGTGCAG” here?
A: The binding signal was 50900 fluorescence intensity (a.u.).

Q: Which binding signal does the source give for “TGGCACACTAATTAGGGAGAAAATCTCTATCTTGTGTTGTCGGAGTCACCTAGTGCAG” here?
A: The binding signal was 9710 fluorescence intensity (a.u.).

Q: How did the binding signal turn out when “AACTTGCATACCAGTGGAATTCTTCAGGCTGGTCATGGAGCGGAGTCACCTAGTGCAG” was run?
A: Its binding signal is 65500 fluorescence intensity (a.u.).

Q: How did the binding signal turn out when “TCTAATTACTTATTAATTAATTGATTTAATTAAATTAATCCGGAGTCACCTAGTGCAG” was run?
A: The binding signal was 40400 fluorescence intensity (a.u.).

Q: “TCTTTACTTAATTAATTTGATGCATGTATGCCAGGATTTGCGGAGTCACCTAGTGCAG” was tested. Which binding signal did it give?
A: The binding signal was 35800 fluorescence intensity (a.u.).

Q: “CTCAACATGAACTTCTTGATTACCTGTGACCCAGCCACGGCGGAGTCACCTAGTGCAG” was tested. Which binding signal did it give?
A: The binding signal was 3150 fluorescence intensity (a.u.).

Q: For “AAAACAGAAAATAGCCAGTCAACCAAACAGTTGTCTTGACCGGAGTCACCTAGTGCAG”, which binding signal is on record?
A: Its binding signal is 6230 fluorescence intensity (a.u.).

Q: With “GTTTGTTTAGATTGGTACCATTTAAAATCATATTATTTTGCGGAGTCACCTAGTGCAG” as the sequence, how does the binding signal read?
A: The binding signal was 20600 fluorescence intensity (a.u.).

Q: With “TAAACCTAATTAATCATCATTAGCAAATGTTTACTGTAGCCGGAGTCACCTAGTGCAG” as the sequence, how does the binding signal read?
A: Its binding signal is 30400 fluorescence intensity (a.u.).

Q: Which binding signal does the source give for “ACTGCTGCCGATTGACTGCTACGAGTAGCTCGCACCTGGCCGGAGTCACCTAGTGCAG” here?
A: Its binding signal is 7450 fluorescence intensity (a.u.).

Q: How did the binding signal turn out when “CCGCAATTATTGGCCCTTAATTGTGAGGTTAATCCGTGGCCGGAGTCACCTAGTGCAG” was run?
A: The binding signal was 60900 fluorescence intensity (a.u.).

Q: “CGGAATTAATCTGATTATGTGAGTGAATTGGCATTTTGAACGGAGTCACCTAGTGCAG” was tested. Which binding signal did it give?
A: Its binding signal is 30700 fluorescence intensity (a.u.).

Q: “GGGCCGTGATTGATTTGCTGGCGTGTGTGATTTTCAGCTGCGGAGTCACCTAGTGCAG” was tested. Which binding signal did it give?
A: The binding signal was 62900 fluorescence intensity (a.u.).

Q: With “AAACTTGATGGAATTCTTTAAATGTTCGATTGCTGGAGAGCGGAGTCACCTAGTGCAG” as the sequence, how does the binding signal read?
A: The binding signal was 16700 fluorescence intensity (a.u.).

Q: With “ATATAACAGTTTATTCACAAATTATTTTCCGTTTGCAAATCGGAGTCACCTAGTGCAG” as the sequence, how does the binding signal read?
A: The binding signal was 6830 fluorescence intensity (a.u.).

Q: For “GATATTAGATTGGCTATAGATGAATTGGAGTTAGTAGTGGCGGAGTCACCTAGTGCAG”, which binding signal is on record?
A: Its binding signal is 52700 fluorescence intensity (a.u.).

Q: For “CTCAAAAGTTTGGGTTGATCGATCATTTGCCTACCGAAACCGGAGTCACCTAGTGCAG”, which binding signal is on record?
A: Its binding signal is 65500 fluorescence intensity (a.u.).

Q: Which binding signal does the source give for “TAGGTGACAGTTTATTTAATGCTATTGACACTATTCTAGCCGGAGTCACCTAGTGCAG” here?
A: Its binding signal is 8640 fluorescence intensity (a.u.).

Q: How did the binding signal turn out when “GTGATTGAAATGGATCCTGGTCGGAAATGAATCCTGGTCGCGGAGTCACCTAGTGCAG” was run?
A: The binding signal was 43700 fluorescence intensity (a.u.).

Q: For “GTGCTCTTTAATTATCACTTTGTGCGCACTTTTCTTTGATCGGAGTCACCTAGTGCAG”, which binding signal is on record?
A: Its binding signal is 6410 fluorescence intensity (a.u.).

Q: Which binding signal does the source give for “CCATTGATTATAATTAAAGACTGTTAGGCAATTGACACAACGGAGTCACCTAGTGCAG” here?
A: Its binding signal is 54000 fluorescence intensity (a.u.).

Q: With “TAATAATAATAATAATAATAATAATAATAACACATCGCACCGGAGTCACCTAGTGCAG” as the sequence, how does the binding signal read?
A: The binding signal was 4120 fluorescence intensity (a.u.).

Q: How did the binding signal turn out when “GATAATGGTAGTGATTGGTTGAGGCTTGAGAGTAGATGTACGGAGTCACCTAGTGCAG” was run?
A: The binding signal was 30600 fluorescence intensity (a.u.).

Q: With “TGTTGACAAAATTAGCTGTTGCAACGCATACAGACTTCAACGGAGTCACCTAGTGCAG” as the sequence, how does the binding signal read?
A: The binding signal was 7410 fluorescence intensity (a.u.).

Q: How did the binding signal turn out when “TTGCTGATTGTGAATGGTGGGTGCAAGGATACACTTTTCGCGGAGTCACCTAGTGCAG” was run?
A: Its binding signal is 23900 fluorescence intensity (a.u.).

Q: How did the binding signal turn out when “TTTTATTAACTGTAAACGTCACATGTTCTGTCATACGCGTCGGAGTCACCTAGTGCAG” was run?
A: The binding signal was 5270 fluorescence intensity (a.u.).

Q: Which binding signal does the source give for “CAAATTGAAGAGGATGCATGAATTGGATTTGCAGGAGAAGCGGAGTCACCTAGTGCAG” here?
A: The binding signal was 5250 fluorescence intensity (a.u.).

Q: Which binding signal does the source give for “CGAGATTGATTAGGACTCGGAATCGATCGGAGTCGGAGTACGGAGTCACCTAGTGCAG” here?
A: The binding signal was 54800 fluorescence intensity (a.u.).

Q: How did the binding signal turn out when “GATACTAATTATAAATATTAAGTGTAGACTATTAATAAAACGGAGTCACCTAGTGCAG” was run?
A: The binding signal was 6430 fluorescence intensity (a.u.).

Q: “ACAAACACGTAATAACATTAATTTCAATCTACACATCATACGGAGTCACCTAGTGCAG” was tested. Which binding signal did it give?
A: Its binding signal is 9270 fluorescence intensity (a.u.).

Q: How did the binding signal turn out when “ATAAACTGGAACAGAAGGCCAGGCGGAAATAAACTGGACACGGAGTCACCTAGTGCAG” was run?
A: The binding signal was 6490 fluorescence intensity (a.u.).

Q: For “TGGGTAGGGGCAGTTAATTGGGAGGGAATTCCTCCTTCACCGGAGTCACCTAGTGCAG”, which binding signal is on record?
A: The binding signal was 8890 fluorescence intensity (a.u.).

Q: Which binding signal does the source give for “GAATAATCAATTGCCGAATACGTTCTGGACATGGATATTGCGGAGTCACCTAGTGCAG” here?
A: The binding signal was 6880 fluorescence intensity (a.u.).

Q: With “ACGTTTAATTACGGGAAACCGGCTAAAACCCACCACACATCGGAGTCACCTAGTGCAG” as the sequence, how does the binding signal read?
A: The binding signal was 6640 fluorescence intensity (a.u.).

Q: With “AATTAATTAATTAGTCTGTTCTTATTGCTTAGTGTACTACCGGAGTCACCTAGTGCAG” as the sequence, how does the binding signal read?
A: The binding signal was 53600 fluorescence intensity (a.u.).
